Results reported in PubChem BioAssay (EPA / NIEHS).
Calls of active or inactive are those of the source. How the source made its calls: active means hit-call score of the fitted dose curve at least 0.9, where 1 is the maximum; inactive means score below 0.9.

Legend:
[1] = ATG_CRE_CIS: Attagene CIS-FACTORIAL HepG2 Assay for human cAMP Responsive Element (CRE) binding protein 3 (AID 2282926); conditions: HepG2 CRE cis-reporter, Attagene multiplexed mRNA; actives raise or lower the signal
Method in brief: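 Endogenous transcription factor activity read via CRE-regulated reporter transcripts in transfected HepG2 cells. After 24 h exposure, RNA was reverse-transcribed, amplified, fluorescently labelled and sized by capillary electrophoresis; gain or loss fitted against DMSO.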

[2] = molecular target: CCAAT/enhancer-binding protein beta (Homo sapiens) (UniProt P17676); experiment: ATG_C_EBP_CIS: Attagene CIS-FACTORIAL HepG2 Assay for human CCAAT/Enhancer Binding Protein (C/EBP) beta (AID 2282927); conditions: HepG2 Attagene cis-factorial transcription factor reporter; actives raise or lower the signal
Method in brief: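 Following a 24 h incubation with test chemical, transfected HepG2 cells yielded RNA whose reporter transcripts were quantified by RT-PCR and fluorescent capillary electrophoresis, with DMSO serving as baseline for bidirectional fitting.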

[3] = ATG_CMV_CIS: Attagene CIS-FACTORIAL HepG2 Assay for human CMV (Internal Marker) (AID 2282928); conditions: HepG2 CMV promoter reporter, transcription factor profiling; actives raise or lower the signal;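 further: endpoint acts as a background internal control marker rather than a target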
Method in brief: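 24 h chemical treatment, HepG2 with transient multi-reporter transfection; RNA → oligo(dT) RT → PCR → 6-FAM extension → HpaI digest → CE fluorescence. Bidirectional fit, DMSO negative control.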

[4] = ATG_DR4_LXR_CIS: Attagene CIS-FACTORIAL HepG2 Assay for human Liver X Receptor (LXR), DR4 submotif (AID 2282929); conditions: HepG2 Attagene DR4 cis-reporter, mRNA transcription; actives raise or lower the signal
Method in brief: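 Cells were transfected with multiple reporter transcription units, exposed to chemicals for 24 hours, then lysed for RNA. Reporter mRNA induction was measured by RT-PCR with capillary electrophoresis detection and fitted in both directions relative to DMSO.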

[5] = molecular target: Aryl hydrocarbon receptor (Homo sapiens) (UniProt P35869); experiment: ATG_Ahr_CIS: Attagene CIS-FACTORIAL HepG2 Assay for human Aryl Hydrocarbon Receptor (Ahr) (AID 2282930); conditions: HepG2 AhR cis-factorial reporter transcription; actives raise or lower the signal
Method in brief: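 Values derive from bidirectional fitting against DMSO negative control. Underlying signal: cis-element reporter mRNA in transiently transfected HepG2, harvested 24 h post-dose and measured by RT-PCR plus capillary electrophoresis.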

[6] = ATG_AP_1_CIS: Attagene CIS-FACTORIAL HepG2 Assay for human Activator Protein 1 (AP-1) (AID 2282931); conditions: HepG2 Attagene cis-factorial AP-1 reporter mRNA; actives raise or lower the signal
Method in brief: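 Endogenous transcription-factor activity in human HepG2 liver cells is read through a cis-promoter reporter transcript, sampled 24 h after dosing. Detection uses RT-PCR with capillary electrophoresis; values come from bidirectional fitting relative to DMSO.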

[7] = ATG_AP_2_CIS: Attagene CIS-FACTORIAL HepG2 Assay for human Activator Protein 2 (AP-2) (AID 2282932); conditions: HepG2 AP-2 cis-reporter, Attagene transcription factor profiling; actives raise or lower the signal
Method in brief: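 Assay in transfected HepG2 with promoter-regulated reporters, 24 h incubation after dosing. Signal is reporter mRNA fluorescence (RT-PCR, capillary electrophoresis), analysed for both increases and decreases relative to DMSO controls.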

[8] = ATG_BRE_CIS: Attagene CIS-FACTORIAL HepG2 Assay for human Bone Morphogenetic Protein (BMP) Response Element (BRE) (AID 2282933); conditions: HepG2 BMP response element reporter, Attagene transcription factor profiling; actives raise or lower the signal
Method in brief: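 Read-out: reporter mRNA induction quantified by RT-PCR and capillary electrophoresis after 24 h chemical exposure of transfected HepG2 cells. Endogenous factor activity on the BMP response element; gain or loss fitted against DMSO baseline.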

[9] = molecular target: Retinoic acid receptor alpha (Homo sapiens) (UniProt P10276); experiment: ATG_DR5_RAR_CIS: Attagene CIS-FACTORIAL HepG2 Assay for human Retinoic Acid Receptor Alpha (RARE), DR5 submotif (AID 2282934); conditions: HepG2 Attagene cis-factorial RARE DR5 reporter, mRNA; actives raise or lower the signal
Method in brief: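 Endpoint fitted in both directions relative to DMSO as negative control. It reflects DR5 cis-element reporter mRNA induction in transiently transfected HepG2 cells, measured 24 h after dosing through RT-PCR and fluorescent capillary electrophoresis.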

[10] = molecular target: Transcription factor E2F1 (Homo sapiens) (UniProt Q01094); experiment: ATG_E2F_CIS: Attagene CIS-FACTORIAL HepG2 Assay for human E2F Transcription Factor 1 (AID 2282935); conditions: HepG2 Attagene cis-reporter, E2F reporter RNA transcripts; actives raise or lower the signal
Method in brief: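 In this cis-factorial format, endogenous factor activity drives transfected reporters in HepG2; transcripts collected at 24 h are quantified by fluorescence after RT-PCR and capillary separation.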

Measured: AC50

CCAAT/enhancer-binding protein beta (Homo sapiens), sequence (P17676 whole entry, looked up): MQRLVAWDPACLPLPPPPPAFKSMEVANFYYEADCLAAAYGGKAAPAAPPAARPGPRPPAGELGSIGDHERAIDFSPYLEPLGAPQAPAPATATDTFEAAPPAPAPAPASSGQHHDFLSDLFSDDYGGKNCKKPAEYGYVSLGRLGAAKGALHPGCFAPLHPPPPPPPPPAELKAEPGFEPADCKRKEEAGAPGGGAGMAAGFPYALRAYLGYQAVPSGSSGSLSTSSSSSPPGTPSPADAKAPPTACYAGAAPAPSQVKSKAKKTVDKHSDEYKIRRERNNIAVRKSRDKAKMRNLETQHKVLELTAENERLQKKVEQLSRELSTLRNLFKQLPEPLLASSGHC
Retinoic acid receptor alpha (Homo sapiens), sequence (P10276 whole entry, looked up): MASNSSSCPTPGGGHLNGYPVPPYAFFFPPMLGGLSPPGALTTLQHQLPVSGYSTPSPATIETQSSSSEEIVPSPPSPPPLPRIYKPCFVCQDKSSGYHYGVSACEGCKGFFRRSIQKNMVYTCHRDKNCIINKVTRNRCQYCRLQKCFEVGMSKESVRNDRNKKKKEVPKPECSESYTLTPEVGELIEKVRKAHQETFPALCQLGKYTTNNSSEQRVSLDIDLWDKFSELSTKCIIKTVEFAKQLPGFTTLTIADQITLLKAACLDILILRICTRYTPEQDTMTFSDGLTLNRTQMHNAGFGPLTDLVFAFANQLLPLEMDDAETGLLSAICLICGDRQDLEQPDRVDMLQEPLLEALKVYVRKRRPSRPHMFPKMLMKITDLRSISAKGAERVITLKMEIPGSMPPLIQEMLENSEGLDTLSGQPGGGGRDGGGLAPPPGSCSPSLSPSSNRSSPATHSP
Transcription factor E2F1 (Homo sapiens), sequence (Q01094 whole entry, looked up): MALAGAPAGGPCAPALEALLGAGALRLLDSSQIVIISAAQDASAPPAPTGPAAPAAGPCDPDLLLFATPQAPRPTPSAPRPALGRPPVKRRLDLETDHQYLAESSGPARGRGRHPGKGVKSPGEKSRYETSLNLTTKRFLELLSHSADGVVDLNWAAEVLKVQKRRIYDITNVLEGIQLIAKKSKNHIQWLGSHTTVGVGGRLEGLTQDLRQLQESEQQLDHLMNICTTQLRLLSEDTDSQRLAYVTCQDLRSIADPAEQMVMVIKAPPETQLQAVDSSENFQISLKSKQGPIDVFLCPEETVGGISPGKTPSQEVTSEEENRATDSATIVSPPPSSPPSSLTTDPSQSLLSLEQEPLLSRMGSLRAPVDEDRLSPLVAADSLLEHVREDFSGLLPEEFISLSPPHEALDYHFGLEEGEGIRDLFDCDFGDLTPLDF
Aryl hydrocarbon receptor (Homo sapiens), sequence (P35869 whole entry, looked up): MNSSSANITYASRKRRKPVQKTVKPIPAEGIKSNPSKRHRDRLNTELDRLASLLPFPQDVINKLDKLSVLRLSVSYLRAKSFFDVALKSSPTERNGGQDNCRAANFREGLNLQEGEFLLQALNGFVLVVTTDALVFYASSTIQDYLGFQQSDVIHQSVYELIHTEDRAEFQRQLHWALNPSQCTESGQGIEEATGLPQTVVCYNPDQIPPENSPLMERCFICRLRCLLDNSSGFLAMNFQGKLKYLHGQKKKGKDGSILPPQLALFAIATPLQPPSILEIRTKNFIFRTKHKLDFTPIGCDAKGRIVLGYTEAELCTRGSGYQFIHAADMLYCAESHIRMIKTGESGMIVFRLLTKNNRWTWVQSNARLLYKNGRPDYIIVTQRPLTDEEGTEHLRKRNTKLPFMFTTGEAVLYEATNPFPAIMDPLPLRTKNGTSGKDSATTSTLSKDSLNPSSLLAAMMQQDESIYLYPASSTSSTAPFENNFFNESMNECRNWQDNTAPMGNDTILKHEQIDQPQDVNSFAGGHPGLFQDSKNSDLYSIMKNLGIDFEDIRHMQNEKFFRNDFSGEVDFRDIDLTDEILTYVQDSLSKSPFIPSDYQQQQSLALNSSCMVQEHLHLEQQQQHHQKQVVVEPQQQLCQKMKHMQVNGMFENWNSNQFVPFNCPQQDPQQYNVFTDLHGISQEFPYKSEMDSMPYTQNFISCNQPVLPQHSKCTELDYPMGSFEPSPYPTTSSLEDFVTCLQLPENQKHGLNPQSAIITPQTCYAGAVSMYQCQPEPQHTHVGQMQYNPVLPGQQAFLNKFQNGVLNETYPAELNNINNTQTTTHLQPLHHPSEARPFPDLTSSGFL

O=NO
inactive: all assays above

NC(=Nc1ccccc1)Nc1ccccc1
active: [4] 61.8 µM | [5] 13.1 µM
not listed: [7] | [9]
inactive: all other assays above

CC(C)COC(=O)CCCCC(=O)OCC(C)C
inactive: all assays above

C/C=C/c1ccc(OC)cc1
not listed: [9]
inactive: all other assays above

COc1ccc(OC(F)(F)F)cc1CN[C@H]1CCCN[C@H]1c1ccccc1
not listed: [9]
inactive: all other assays above

Nc1nc(=S)c2[nH]cnc2[nH]1
active: [2] 100 µM | [3] 19 µM | [5] 66.3 µM | [6] 12 µM
inactive: all other assays above

CC(COCC(C)OC(=O)c1ccccc1)OC(=O)c1ccccc1 (centres undefined)
inactive: all assays above

CN(C)CCCN1c2ccccc2Sc2ccc(Cl)cc21
active: [4] 9.33 µM | [6] 18.2 µM
not listed: [9]
inactive: all other assays above

O=C(O)c1[nH]n(-c2ccc(S(=O)(=O)O)cc2)c(=O)c1N=Nc1ccc(S(=O)(=O)O)cc1
active: [5] 58.7 µM
not listed: [9]
inactive: all other assays above

Cn1cnc2c1c(=O)[nH]c(=O)n2C
inactive: all assays above
